# Results published in ChEMBL document CHEMBL4513141, “CO-ADD screening of NIH (USA) - Clinical Collection” (2021).
# Potency and affinity values are given separately.
# How the values were obtained:
# [1] = tested on: Klebsiella pneumoniae; conditions: Concentration 20 uM; ASSAY_TEST Inhibition of Bacterial Growth; detection method Absorption (OD600); MEDIA CAMHB; plate type 384well; NBS; CORNING #3640; time 18 hr
# [2] = tested on: Candida albicans; conditions: 20 µM
# [3] = tested on: Cryptococcus neoformans; conditions: Concentration 20 uM; ASSAY_TEST Inhibition of Fungal Growth; detection method Resazurin; Absorption (OD600-OD570); plate type 384well; NBS; CORNING #3640
Compound,Inhibition [1] [%],Inhibition [2] [%],Inhibition [3] [%]
CCCC(CCC)C(=O)O [VALPROIC ACID],1.95,5.05,-4.42
CCOC(=O)C1=C(C)NC(C)=C(C(=O)OC)C1c1cccc(Cl)c1Cl (centres undefined) [FELODIPINE],7.48,1.71,-9.45
CC(=O)[C@@]1(O)CC[C@H]2[C@@H]3C[C@H](C)C4=CC(=O)CC[C@]4(C)[C@H]3CC[C@@]21C,2.71,2.87,-0.94
CC(=O)OCC(=O)[C@@]1(O)CC[C@H]2[C@@H]3C[C@H](C)C4=CC(=O)C=C[C@]4(C)[C@H]3[C@@H](O)C[C@@]21C [METHYLPREDNISOLONE ACETATE],10.69,-0.69,-0.41
C/C=C1/[C@H]2C=C(C)C[C@]1(N)c1ccc(O)nc1C2,13.99,2.85,-7.02
CCC(=C(c1ccccc1)c1ccc(OCCN(C)C)cc1)c1ccccc1,0.16,5.96,1.89
Cc1ccc(N(CC2=NCCN2)c2cccc(O)c2)cc1 [PHENTOLAMINE],6.34,2.06,-2.31
CC1=Nc2ccc(Cl)cc2S(=O)(=O)N1 [DIAZOXIDE],19.87,4.07,-6.19
CCCCc1nc(Cl)c(CO)n1Cc1ccc(-c2ccccc2-c2nnn[n-]2)cc1.[K+] [LOSARTAN POTASSIUM],7.23,5,-3.04
CCCCCCCCCCC[C@@H](C[C@@H]1OC(=O)[C@H]1CCCCCC)OC(=O)[C@H](CC(C)C)NC=O [ORLISTAT],7.06,1.01,-4.7
COc1cc([C@@H]2c3cc4c(cc3[C@@H](O[C@@H]3O[C@@H]5CO[C@@H](C)O[C@H]5[C@H](O)[C@H]3O)[C@H]3COC(=O)[C@H]23)OCO4)cc(OC)c1O [ETOPOSIDE],4.81,0.59,-6.14
Cl.Nc1c2c(nc3ccccc13)CCCC2 [TACRINE HYDROCHLORIDE],15.67,1.65,-5.28
CN(C)CCCN1c2ccccc2Sc2ccc(Cl)cc21.Cl [CHLORPROMAZINE HYDROCHLORIDE],12.47,0.59,2.71
CCOC(=O)[C@@H](CCc1ccccc1)N[C@@H](C)C(=O)N1CCC[C@H]1C(=O)O.O=C(O)/C=C\C(=O)O,10.36,0.69,-1.23
COC(=O)C1=C(C)NC(C)=C(C(=O)OCCN(C)Cc2ccccc2)C1c1cccc([N+](=O)[O-])c1.Cl (centres undefined) [NICARDIPINE HYDROCHLORIDE],-5.88,0.94,-9.15
CN1CCC(=C2c3ccccc3C=Cc3ccccc32)CC1.Cl [CYPROHEPTADINE HYDROCHLORIDE],17.49,3.56,-5.58
Cl.O=c1n(CCCN2CCN(c3cccc(Cl)c3)CC2)nc2ccccn12 [TRAZODONE HYDROCHLORIDE],4.82,3.08,-5.73
CN1CCN(CC/C=C2/c3ccccc3Sc3ccc(S(=O)(=O)N(C)C)cc32)CC1 [THIOTHIXENE],0.07,2.99,-5.03
Cl.Clc1ccc2nsnc2c1NC1=NCCN1 [TIZANIDINE HYDROCHLORIDE],10.36,3.84,-1.24
CCN(CC)CCOc1ccc(C(=C(Cl)c2ccccc2)c2ccccc2)cc1.O=C(O)CC(O)(CC(=O)O)C(=O)O [CLOMIPHENE CITRATE],12.13,7.1,-20.85
CC(C(O)c1ccc(O)cc1)N1CCC(Cc2ccccc2)CC1.O.O=C(O)C(O)C(O)C(=O)O (centres undefined),15.53,2.38,-4.72
CC(C)(C)NCC(O)COc1cccc2c1CC(O)C(O)C2 (centres undefined) [NADOLOL],10.61,1.18,-8.66
CCCc1nc(C(C)(C)O)c(C(=O)OCc2oc(=O)oc2C)n1Cc1ccc(-c2ccccc2-c2nnn[nH]2)cc1 [OLMESARTAN MEDOXOMIL],5.33,4.08,-0.73
CC(CN1c2ccccc2Sc2ccccc21)N(C)C.Cl (centres undefined) [PROMETHAZINE HYDROCHLORIDE],0.77,3.31,-6.2
NC(=O)c1cnccn1 [PYRAZINAMIDE],10.9,1.92,-9.58
COc1cc2c(cc1OC)C(=O)C(CC1CCN(Cc3ccccc3)CC1)C2.Cl (centres undefined) [DONEPEZIL HYDROCHLORIDE],5.21,3.08,-7.79
CCN(CC)CC(=O)Nc1c(C)cccc1C [LIDOCAINE],14.92,1.15,-4.85

Compound,Inhibition [1] [%],Inhibition [2] [%],Inhibition [3] [%]
Nc1nc(Cl)nc2c1ncn2[C@@H]1O[C@H](CO)[C@@H](O)[C@H]1O,2.26,4.78,0.98
CCCNC(C)C(=O)Nc1ccccc1C.Cl (centres undefined) [PRILOCAINE HYDROCHLORIDE],10.6,2.91,-8.37
CC1(C)O[C@@H]2C[C@H]3[C@@H]4C[C@H](F)C5=CC(=O)C=C[C@]5(C)[C@H]4[C@@H](O)C[C@]3(C)[C@]2(C(=O)CO)O1 [FLUNISOLIDE],10.74,7.13,-6.19
CN1C(C(=O)Nc2ccccn2)=C(O)c2ccccc2S1(=O)=O.O,9.7,7.55,-5.24
O=C([O-])c1cc(=O)c2c(OCC(O)COc3cccc4oc(C(=O)[O-])cc(=O)c34)cccc2o1.[Na+].[Na+] [CROMOLYN SODIUM],6.64,2.62,0.69
CCCCC(=O)O[C@H]1CC[C@H]2[C@@H]3CCc4cc(O)ccc4[C@H]3CC[C@]12C [ESTRADIOL VALERATE],8.52,0.66,2.38
CSc1ccc2c(c1)N(CCC1CCCCN1C)c1ccccc1S2.Cl (centres undefined) [THIORIDAZINE HYDROCHLORIDE],9.7,4.12,4.01
COC(=O)CCc1ccc(OCC(O)CNC(C)C)cc1.Cl (centres undefined) [ESMOLOL HYDROCHLORIDE],3.48,1.99,-7.33
O=c1c(O[C@@H]2O[C@H](CO)[C@@H](O)[C@H](O)[C@H]2O)c(-c2ccc(O)c(O)c2)oc2cc(O)cc(O)c12 [ISOQUERCETIN],10.08,1.9,3.22
Cc1ccc(S(=O)(=O)NC(=O)NN2CCCCCC2)cc1 [TOLAZAMIDE],-1.58,-0.09,-7.48
Br.CN(C)CCCC1(c2ccc(F)cc2)OCc2cc(C#N)ccc21 (centres undefined) [CITALOPRAM HYDROBROMIDE],0.36,2.48,-12.2
CCC[C@@H]1C[C@@H](C(=O)N[C@@H]([C@H]2O[C@H](SC)[C@H](O)[C@@H](O)[C@H]2O)[C@@H](C)O)N(C)C1.Cl.O [LINCOMYCIN HYDROCHLORIDE],17.37,4.06,-3.42
C[C@]12C=CC(=O)C=C1CC[C@@H]1[C@@H]2C(=O)C[C@@]2(C)[C@H]1CC[C@]2(O)C(=O)CO [PREDNISONE],18.73,1.91,-7.34
CC1(C)O[C@@H]2[C@@H](CO[C@@]3(COS(N)(=O)=O)OC(C)(C)O[C@@H]23)O1 [TOPIRAMATE],6.32,2.83,-6.94
Cl.O=C1c2c(O)ccc(O)c2C(=O)c2c(NCCNCCO)ccc(NCCNCCO)c21,7.11,-4.12,21.29
O=C(O)c1cc2ccccc2c(Cc2c(O)c(C(=O)O)cc3ccccc23)c1O.OCCOCCN1CCN(C(c2ccccc2)c2ccc(Cl)cc2)CC1 [HYDROXYZINE PAMOATE],14.51,5.15,7.04
Cc1[nH]c(=O)c(C#N)cc1-c1ccncc1 [MILRINONE],13.45,3.54,-6.55
Sc1ncnc2nc[nH]c12 [MERCAPTOPURINE ANHYDROUS],7.84,11.2,-0.87
CCOC(=O)[C@H](CCc1ccccc1)N[C@@H](C)C(=O)N1Cc2ccccc2C[C@H]1C(=O)O.Cl [QUINAPRIL HYDROCHLORIDE],14.37,3.86,-5.15
CCN(CC)CCNC(=O)c1cc(Cl)c(N)cc1OC.Cl,10.19,3.69,-1.39
CCc1ccc(CCOc2ccc(CC3SC(=O)NC3=O)cc2)nc1.Cl (centres undefined) [PIOGLITAZONE HYDROCHLORIDE],2.41,2.58,-2.27
CC(C[N+](C)(C)C)OC(N)=O.[Cl-] (centres undefined) [BETHANECHOL CHLORIDE],8.32,0.53,0.14
CCOC(=O)OC(C)OC1=C(C(=O)Nc2ccccn2)N(C)S(=O)(=O)c2ccccc21 (centres undefined) [AMPIROXICAM],12.2,0.25,-3.23
CN1CCc2cc(Cl)c(O)cc2[C@@H](c2ccccc2)C1.Cl,8.81,1.81,-7.18
CC1CCN(CCCC(=O)c2ccc(F)cc2)CC1.Cl,24.05,2.99,-4.29
CC1(C)O[C@@H]2C[C@H]3[C@@H]4CCC5=CC(=O)C=C[C@]5(C)[C@@]4(F)[C@@H](O)C[C@]3(C)[C@]2(C(=O)CO)O1 [TRIAMCINOLONE ACETONIDE],14.59,0.96,-5.82
